From PubChem BioAssay (NCATS)
Results filed as inconclusive are left out. The source made the active and inactive calls. The call rests on the fitted dose curve; in most records, active means well fitted inhibition curve with a large enough effect; inconclusive means small, poorly fitted or top-dose-only effect; inactive means flat fitted curve, though single readings scatter.

Legend:
[1] = qHTS profiling for inhibitors of Plasmodium falciparum proliferation (AID 504749); further: nearly all actives have a fitted effect of over 60% in size;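 on activity, negative = inhibition: 0% = DMSO vehicle and full inhibition = artemisinin control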; details: P. falciparum in erythrocytes, SYBR Green DNA, 72 h
Outline: (§1)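 Parasite proliferation within erythrocytes, 72 h exposure. Endpoint: SYBR Green I fluorescence after overnight lysis at room temperature. Controls: 0.29 uM artemisinin, DMSO.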

[2] = test system: 3D7; assay: as above; details: P. falciparum in erythrocytes, SYBR Green DNA, 72 h; series mostly up to 28.7 µM
Outline: as §1

[3] = test system: 7G8; assay: as above; details: P. falciparum in erythrocytes, SYBR Green DNA, 72 h; series mostly up to 28.7 µM
Outline: as §1

[4] = test system: AA1029; assay: as above; details: P. falciparum in erythrocytes, SYBR Green DNA, 72 h; series mostly up to 28.7 µM
Outline: as §1

[5] = test system: AS120; assay: as above; details: P. falciparum in erythrocytes, SYBR Green DNA, 72 h; series mostly up to 28.7 µM
Outline: as §1

[6] = test system: ATS189; assay: as above; details: P. falciparum in erythrocytes, SYBR Green DNA, 72 h; series mostly up to 28.7 µM
Outline: as §1

[7] = test system: ATS95; assay: as above; details: P. falciparum in erythrocytes, SYBR Green DNA, 72 h; series mostly up to 28.7 µM
Outline: as §1

[8] = test system: C2A; assay: as above; details: P. falciparum in erythrocytes, SYBR Green DNA, 72 h; series mostly up to 28.7 µM
Outline: as §1

[9] = test system: CP185; assay: as above; details: P. falciparum in erythrocytes, SYBR Green DNA, 72 h; series mostly up to 28.7 µM
Outline: as §1

[10] = test system: CP191; assay: as above; details: P. falciparum in erythrocytes, SYBR Green DNA, 72 h; series mostly up to 28.7 µM
Outline: as §1

[11] = test system: CP192; assay: as above; details: P. falciparum in erythrocytes, SYBR Green DNA, 72 h; series mostly up to 28.7 µM
Outline: as §1

[12] = test system: CP194; assay: as above; details: P. falciparum in erythrocytes, SYBR Green DNA, 72 h; series mostly up to 28.7 µM
Outline: as §1

[13] = at 28.7 µM (top of the series), parasite line A
[14] = at 28.7 µM (top of the series), parasite line B
Potency means the concentration at half of the fitted maximal effect.

CC(C)(C)CC(C)(C)c1cc(Cc2cc(C(C)(C)CC(C)(C)C)cc(-n3nc4ccccc4n3)c2O)c(O)c(-n2nc3ccccc3n2)c1
inactive: activity, negative = inhibition [1, 13] 10.8% | activity, negative = inhibition [1, 14] 2.7% | Potency [2] | Potency [3] | Potency [4] | Potency [5] | Potency [6] | Potency [7] | Potency [8] | Potency [9] | Potency [10] | Potency [11] | Potency [12]

CO/N=C(\C(=O)N[C@@H]1C(=O)N2C(C(=O)[O-])=C(C[n+]3cccc4c3CCC4)CS[C@H]12)c1csc(N)n1
inactive: activity, negative = inhibition [1, 13] 12.2% | activity, negative = inhibition [1, 14] 2.56% | Potency [2] | Potency [3] | Potency [4] | Potency [5] | Potency [6] | Potency [7] | Potency [8] | Potency [9] | Potency [10] | Potency [11] | Potency [12]

C=Cc1ccc(S(=O)(=O)O)cc1
inactive: activity, negative = inhibition [1, 13] 12.2% | activity, negative = inhibition [1, 14] -6.31% | Potency [2] | Potency [3] | Potency [4] | Potency [5] | Potency [6] | Potency [7] | Potency [8] | Potency [9] | Potency [10] | Potency [11] | Potency [12]

CCc1ccc(S(=O)(=O)O)cc1
inactive: activity, negative = inhibition [1, 13] -3.46% | activity, negative = inhibition [1, 14] 4.58% | Potency [2] | Potency [3] | Potency [4] | Potency [5] | Potency [6] | Potency [7] | Potency [8] | Potency [9] | Potency [10] | Potency [11] | Potency [12]

N[C@H](CC(=O)O)C(=O)O
inactive: activity, negative = inhibition [1, 13] 6.17% | activity, negative = inhibition [1, 14] 8.93% | Potency [2] | Potency [3] | Potency [4] | Potency [5] | Potency [6] | Potency [7] | Potency [8] | Potency [9] | Potency [10] | Potency [11] | Potency [12]

CSCCC(N)C(=O)O (centres undefined)
inactive: activity, negative = inhibition [1, 13] 6.14% | activity, negative = inhibition [1, 14] 15.2% | Potency [2] | Potency [3] | Potency [4] | Potency [5] | Potency [6] | Potency [7] | Potency [8] | Potency [9] | Potency [10] | Potency [11]

O=C(O)CCC(=O)c1ccc(-c2ccccc2)cc1
inactive: activity, negative = inhibition ([1]; at 12.8 µM (top of the series), parasite line A) -3.71% | activity, negative = inhibition ([1]; at 12.8 µM (top of the series), parasite line B) 12.2% | Potency [2] | Potency [3] | Potency [4] | Potency [5] | Potency [6] | Potency [7] | Potency [8] | Potency [9] | Potency [10] | Potency [11] | Potency [12]

CC/C(=C(/CC)c1ccc(OP(=O)(O)O)cc1)c1ccc(OP(=O)(O)O)cc1
inactive: activity, negative = inhibition [1, 13] 13.6% | activity, negative = inhibition [1, 14] -2.71% | Potency [2] | Potency [3] | Potency [4] | Potency [5] | Potency [6] | Potency [7] | Potency [8] | Potency [9] | Potency [10] | Potency [11] | Potency [12]

CCN(CC)C(=S)S
inactive: activity, negative = inhibition [1, 13] -22.3% | activity, negative = inhibition [1, 14] -18.1% | Potency [2] | Potency [3] | Potency [4] | Potency [5] | Potency [6] | Potency [7] | Potency [8] | Potency [9] | Potency [10] | Potency [11] | Potency [12]

O=C(OC1C[C@@H]2CC3C[C@H](C1)N2CC3=O)c1c[nH]c2ccccc12 (some centres undefined)
inactive: activity, negative = inhibition [1, 13] -11.9% | activity, negative = inhibition [1, 14] -12.9% | Potency [2] | Potency [4] | Potency [5] | Potency [6] | Potency [7] | Potency [8] | Potency [9] | Potency [10] | Potency [11] | Potency [12]
active: Potency [3] 11.2 µM

NCC(O)CC(=O)O (centres undefined)
inactive: activity, negative = inhibition [1, 13] 13% | activity, negative = inhibition [1, 14] 3.91% | Potency [2] | Potency [3] | Potency [4] | Potency [5] | Potency [6] | Potency [7] | Potency [8] | Potency [9] | Potency [10] | Potency [11] | Potency [12]

CCOc1ccc(NC(=S)Nc2ccc(OCC)cc2)cc1
inactive: activity, negative = inhibition [1, 13] 1.76% | activity, negative = inhibition [1, 14] -2.23% | Potency [2] | Potency [3] | Potency [4] | Potency [5] | Potency [6] | Potency [7] | Potency [8] | Potency [9] | Potency [10] | Potency [11] | Potency [12]

C=C1C(CCl)(CCl)C2(Cl)C(Cl)C(Cl)C1(Cl)C2(Cl)Cl (centres undefined)
active: Potency ([1]; parasite line A) 2.51 µM | Potency ([1]; parasite line B) 1.26 µM | Potency [2] 1.78 µM | Potency [3] 0.282 µM | Potency [4] 3.16 µM | Potency [5] 2 µM | Potency [6] 3.16 µM | Potency [7] 3.16 µM | Potency [8] 3.16 µM | Potency [9] 3.16 µM | Potency [10] 3.16 µM | Potency [11] 5.36 µM | Potency [12] 6.75 µM

NC(=S)NS(=O)(=O)c1ccc(N)cc1
inactive: activity, negative = inhibition [1, 13] -3.33% | activity, negative = inhibition [1, 14] -5.51% | Potency [2] | Potency [3] | Potency [4] | Potency [5] | Potency [6] | Potency [7] | Potency [8] | Potency [9] | Potency [10] | Potency [11] | Potency [12]

CCCC(=O)O
inactive: activity, negative = inhibition [1, 13] 7.39% | activity, negative = inhibition [1, 14] 16.4% | Potency [2] | Potency [3] | Potency [4] | Potency [5] | Potency [6] | Potency [7] | Potency [8] | Potency [9] | Potency [10] | Potency [11] | Potency [12]
